Bioassay records: PubChem, National Center for Advancing Translational Sciences (NCATS)
In the library only some 10% were active in any assay of this set; here they are far more common.
RORg inh = ROR gamma (mouse) transcription inhibition. Potency, µM (doses to about 53.6 µM), for the others: top-dose activity change, negative = inhibition, usual class: inhibitors. P51450. 310,000 compounds, 5.4% hits. Drosophila S2 Gal4-RORgamma UAS-luciferase reporter, 20 h; further: on the % scale 0 is the no-effect control and ±100 the full control effect; nearly all actives have a fitted effect of over 60% in size
Target sequence (P51450 whole entry, looked up, the tested form may be a part): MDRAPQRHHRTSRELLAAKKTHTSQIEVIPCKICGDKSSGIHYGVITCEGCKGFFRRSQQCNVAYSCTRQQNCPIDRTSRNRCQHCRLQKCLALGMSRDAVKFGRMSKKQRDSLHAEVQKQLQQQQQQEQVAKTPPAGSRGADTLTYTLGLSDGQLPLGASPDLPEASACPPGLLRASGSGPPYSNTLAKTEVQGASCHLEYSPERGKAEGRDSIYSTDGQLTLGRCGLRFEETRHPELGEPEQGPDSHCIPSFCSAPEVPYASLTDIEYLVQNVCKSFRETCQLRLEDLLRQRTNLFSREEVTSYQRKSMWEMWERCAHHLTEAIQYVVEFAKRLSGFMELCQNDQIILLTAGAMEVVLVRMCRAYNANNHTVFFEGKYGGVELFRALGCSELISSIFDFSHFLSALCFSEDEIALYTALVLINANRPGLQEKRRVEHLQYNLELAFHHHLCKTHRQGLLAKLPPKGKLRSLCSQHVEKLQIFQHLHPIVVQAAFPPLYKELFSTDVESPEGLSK
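A Gal4/UAS one-hybrid system in insect cells: metallothionein-promoter Gal4–ROR gamma fusion plus Photinus luciferase reporter. Copper sulfate 700 uM final, 20 hr ambient incubation, luminescent detection after 10 min with reagent.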
KB-V1 cytotox = KB-V1 MDR subline cytotoxicity; 400,000 compounds, 3.4% hits; AID 1347076; Potency, µM (series often up to 46.1 µM), actives largely listed as cytotoxic; KB-V1 MDR cells viability, CellTiter-Glo, 72 h; further: on the % scale 0 is the no-effect control and ±100 the full control effect; nearly all actives have a fitted effect of over 60% in size
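Cells of the MDR subline KB-V1 are plated, dosed with compound at multiple concentrations, and incubated 72 h at 37 degrees C; CellTiter-Glo is then added and luminescence read after 10 min.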
MCF10A rereplic = induces DNA re-replication in MCF 10a normal breast cells. MCF 10A DNA re-replication, Hoechst nuclear intensity, 48 h. 350,000 compounds, 2.9% hits. Potency, µM (highest dose often 46.1 µM), for the others: top-dose activity, positive = re-replication, most hits filed as activators. AID 624296; further: % of control where 0% means no effect; nearly all actives have a fitted effect of over 50% in size
SW480 rerep = induces DNA re-replication in SW480 colon adenocarcinoma cells; SW480 DNA re-replication, Hoechst DNA content imaging, 48 h; Potency, µM (series often up to 46.1 µM), for inactives: at the highest dose re-replication activation, actives largely listed as activators; 340,000 compounds, 1.8% hits; AID 624297; further: % of control where 0% means no effect; nearly all actives have a fitted effect of over 55% in size
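Quantitative HTS format with DMSO vehicle controls; 48 hr drug incubation at 37 C, then 40 min Hoechst staining and scanning imager measurement at 405 nm excitation.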
VP16 counter = inhibits Gal4-VP16 luciferase reporter, ROR gamma counter-screen; Drosophila S2 Gal4-VP16 UAS-luciferase, luminescence, 20 h; Potency, µM (top dose mostly 53.6 µM), inactives show top-dose activity, negative = inhibition, actives largely listed as inhibitors; 310,000 compounds, 3.5% hits; AID 2546;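 further: Gal4-VP16 expression switched on by copper sulfate through the metallothionein promoter; on the % scale 0 is the no-effect control and ±100 the full control effect; nearly all actives have a fitted effect of over 50% in size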
KB-3-1 tox = kills parental KB-3-1 adenocarcinoma cells. 400,000 compounds, 1.4% hits. AID 1347075. KB-3-1 viability, CellTiter-Glo ATP luminescence, 72 h. Potency, µM (highest dose often 46.1 µM), actives largely listed as cytotoxic; further: on the % scale 0 is the no-effect control and ±100 the full control effect; nearly all actives have a fitted effect of over 60% in size
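KB-3-1 cells, DMEM (no phenol red) + 10% FBS; compound by pin transfer, 72 h, 37 °C. Readout: CellTiter-Glo luminescence after 10 min. Data normalized, curve-fitted.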
The depositor's hits bear a star; i = inactive; ? = inconclusive; . = no result shown; [ ] = dose if it differs, or a comment. The call rests on the fitted dose curve; in most records, active means well fitted curve in the direction sought with a large enough effect; inconclusive means small, poorly fitted or top-dose-only effect, or another doubt; inactive means no such curve, though single readings can be large; an effect the other way counts as inactive or inconclusive. Potency means the concentration at half of the fitted maximal effect.

SMILES	RORg inh	KB-V1 cytotox	MCF10A rereplic	SW480 rerep	VP16 counter	KB-3-1 tox
COc1cc2[nH]c(=S)nc(NCCC(C)C)c2cc1OC	4.5µM*	i	3%	-4%	8.9µM*	i
Nc1c(-c2ccc(F)c(F)c2)nc2ncccn12	.	i	.	.	.	i
COCCCNC(=S)N(Cc1ccccc1)Cc1nc2ccccc2c(=O)[nH]1	16µM*	i	-5%	0%	?	i
O=C(Nc1ccccc1C(=O)OCc1cc(=O)n2nc(C3CC3)sc2n1)c1cccc(F)c1	.	?	.	.	.	i
O=C(O)c1ccc(/C=N/Nc2ccc(C(F)(F)F)cn2)cc1	?	i	12µM*	5.8µM*	-27%	i
O=C(c1cc(C(F)(F)F)cc(C(F)(F)F)c1)N1CCC[C@@]2(CCN(c3ccccc3)C2)C1	1%	.	.	.	-7%	.
C=CCn1c(=N)c(C(=O)NCCCOC)cc2c(=O)n3cccc(C)c3nc21	-1%	i	4.1µM*	?	2%	i
CCOC(=O)COc1ccc(/C=C/[N+](=O)[O-])c(OCC(=O)OCC)c1	?	i	?	?	?	?
COC(=O)c1ccc(/C=N/NC(=O)c2ccccc2Cl)cc1	?	i	0%	0%	6%	i
CCOc1ccc(-n2c(N)c(-c3nc4ccccc4[nH]3)sc2=S)cc1	?	i	18%	4%	?	i
COc1ccc(CCNC(=O)CCN2C(=O)C(C)Oc3ccc(C)cc32)cc1OC (configuration not stated)	10%	8.2µM*	0%	0%	-6%	i
O=C(O)c1ccccc1NC(c1ccccc1)c1ccc(Cl)cc1 (configuration not stated)	1%	i	9%	12%	-6%	i
S=C(NCc1ccco1)N1CCN(c2ccccn2)CC1	-1%	i	-36%	7%	-17%	i
COc1cccc(CNC(=O)Cn2c(=O)ccc3cc(S(=O)(=O)N4CCC(C)CC4)ccc32)c1	.	i	.	.	.	i
COc1ccc(-c2nnc(SCC(=O)NC3CCCc4ccccc43)n2N)cc1 (configuration not stated)	9%	i	-3%	10%	0%	i
Cc1cc(Nc2ccccc2C(=O)O)n(-c2cccc(Cl)c2)n1	11%	i	-1%	5.2µM*	6%	i
CCCN(CC(=O)Nc1ccccc1C)C(=O)COc1c(Cl)cccc1Cl	.	5.8µM*	4%	5%	.	i
CCNC(=S)Nc1ccc(Cl)c(C(F)(F)F)c1	?	23µM*	?	?	?	?
c1ccc2c(Nc3nc4c(s3)CCCC4)cccc2c1	13µM*	?	?	6%	?	?
O=C(c1ccncc1)N(Cc1cc2ccccc2[nH]c1=O)C1CCCCC1	-39%	?	?	12%	1%	9.2µM*
COc1ccc(CC(=O)Nc2cc(S(=O)(=O)Nc3ccc(OC)cc3)ccc2OC)cc1	.	i	15%	-4%	.	i
CC12CCC3c4ccc(OCc5ccccc5)cc4CCC3C1CC(O)C2O (configuration not stated)	22%	.	.	.	-9%	.
CCOc1ccc(C(=O)CC(NCc2cccs2)C(=O)O)cc1 (configuration not stated)	4.5µM*	i	?	?	13µM*	i
Cc1ccc(N=C2C(=O)Nc3ccc(Br)cc32)cc1	4%	i	?	?	-9%	i
Cc1cc(C)n(-c2nc3cc(Cl)c(Cl)cc3nc2Nc2c(C)cccc2C)n1	.	i	.	.	.	i
SMILES	RORg inh	KB-V1 cytotox	MCF10A rereplic	SW480 rerep	VP16 counter	KB-3-1 tox
Cc1ccc2ncc(C(=O)c3ccc(C)c(C)c3)c(S(=O)(=O)c3ccccc3)c2c1	.	i	.	.	.	?
CC(=O)c1ccc(NC(=S)N(CCCN(C)C)Cc2ccccc2)cc1	18%	i	2%	-5%	-11%	i
CCN(CC)S(=O)(=O)c1cccc(NC(=O)C2SC(=Nc3ccc(C)cc3C)C(C(=O)NCC3CCCO3)=C2N)c1 (configuration not stated)	30%	21µM*	?	?	1%	?
O=C(c1ccncc1)c1ccc(N2CCN(C3CC(=O)N(Cc4ccccc4)C3=O)CC2)cc1 (configuration not stated)	40%	16µM*	?	-2%	?	?
CCOc1ccc(C2=CS/C(=C(\C#N)c3nnc4n3CCCCC4)N2CC)cc1	18%	21µM*	1%	1%	-6%	i
CCc1cc(C(=O)Nc2cc(S(=O)(=O)N(CC)CC)ccc2N2CCOCC2)sc1C	.	i	?	-2%	.	i
COc1ccc(N2CCN(C(=O)c3ccc4c(c3)OCO4)CC2)cc1	43%	21µM*	?	-4%	-7%	i
Cc1cc(-c2csc(NC(=O)c3ccc(=O)[nH]c3)n2)c(C)n1Cc1ccccc1	-12%	i	-11%	-1%	0%	i
CCN1C(=NCc2cc(OC)c(OC)c(OC)c2)N[C@@H](c2cccc(F)c2)C(C(=O)OC)=C1C	17%	.	.	.	-16%	.
CCCCc1nn2c(=O)cc(COC(=O)C(C)Oc3ccccc3)nc2s1 (configuration not stated)	.	i	.	.	.	i
COc1ccc(NC(=O)c2cc(C3CCCCN3S(C)(=O)=O)on2)c(C)c1 (configuration not stated)	.	i	.	.	.	i
O=C(O)CC(=O)Nc1cc(Cl)ccc1O	-6%	i	-2%	2%	18%	i
COCCn1c(=O)c(-c2ccc(OC)cc2)nc2cnc(Nc3ccccc3)nc21	-4%	.	.	.	-2%	.
O=C(Nc1ccc(Cl)cc1)c1cc2c(cc1O)[nH]c1ccccc12	-35%	?	4.6µM*	2%	18µM*	?
c1ccc(-c2cccc(-c3ccccn3)n2)nc1	?	1.8µM*	?	?	-12%	?
O=C(OCC(=O)N1CCCc2ccccc21)c1cncc(Br)c1	?	i	-7%	-8%	1.1µM*	i
CCC(=O)Nc1nonc1-c1nc2ccccc2n1Cc1ccc(Cl)c(Cl)c1	.	i	5.2µM*	0%	.	i
COC(=O)[C@@H]1[C@@H]2C[C@H]3c4[nH]c5ccccc5c4CCN3C[C@@H]2CC[C@@H]1O	-1%[10 µM]	.	-1%	0%	-10%	.
O=C(Nc1ccc(Oc2ccccc2)cc1)C1CC1	21%	i	-2%	4%	-5%	?
Cn1c(/C=N/Nc2nc3ccccc3[nH]2)nc2ccccc21	4.5µM*	i	8%	?	13µM*	?
CC1(c2ccc(Cl)cc2)NC(=O)N(CC(=O)NCCC2=CCCCC2)C1=O (configuration not stated)	.	?	17%	0.16µM*	.	i
COc1ccc(NS(=O)(=O)c2cc(NC(=O)/C=C/c3ccccc3OC)ccc2N2CCCCC2)cc1	-2%	5.2µM*	14%	-4%	2%	i
O=C(/C(=C(\[O-])c1ccccc1)[n+]1ccc2ccccc2c1)c1ccc([N+](=O)[O-])cc1	40%	i	14%	-10%	-19%	i
COc1ccc(OC)c(NC(=O)C2(C)CCN2CCOc2ccccc2)c1 (configuration not stated)	.	?	.	.	.	i
C[C@@H]1CN([C@H](C)CO)S(=O)(=O)c2ccc(C#CCN(C)C)cc2O[C@@H]1CN(C)Cc1ccccc1F	.	i	.	.	.	i
